We go through seven molecules from PubChem BioAssay (Tox21).

Values without a mark were called inactive. Results filed as inconclusive are left out. Active and inactive are the calls of the source. Unless noted, the call rests on the fitted dose curve; in most records, active means well fitted curve in the direction sought with a large enough effect in the repeat runs; inconclusive means weak or mixed curves; inactive means no such curve, though single readings can be large; an effect the other way counts as inactive or inconclusive.

Test [1] can be described thus: qHTS assay for small molecule agonists of the p53 signaling pathway (AID 651631; calls by dose curve; further: nearly all actives have a fitted effect of over 15% in size). In outline:
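HCT-116 p53RE-bla reporter line, 16 h compound treatment at 37 °C, then fluorescence after 2 h with B/G FRET substrate.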

Test [2] is described as follows: qHTS assay for small molecules that induce genotoxicity in human embryonic kidney cells expressing luciferase-tagged ATAD5 (AID 651632). Further: nearly all actives have a fitted effect of over 15% in size. In outline: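 Concentration-response screen for ATAD5 upregulation in HEK293T luciferase reporter cells; 16 hr treatment at 37C, then luminescence after 30 min with Amplite at room temperature.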
Test [3] can be described thus: qHTS assay for small molecule agonists of the p53 signaling pathway - cell viability (AID 651633; calls by dose curve;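 further: p53RE-bla HCT reporter cells with a stable beta-lactamase p53 reporter; nearly all actives have a fitted effect of over 30% in size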). The method in brief:
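Viability counter-read: CellTiter-Glo luminescence (30 min, room temperature) in the same p53RE-bla plates. These plates had been exposed to compounds for 16 h at 37 C.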

The nature of test [4]: qHTS assay for small molecules that induce genotoxicity in human embryonic kidney cells expressing luciferase-tagged ATAD5 - cell viability (AID 651634; calls by dose curve; further: nearly all actives have a fitted effect of over 25% in size). The method in brief: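 15.5 hr compound or vehicle exposure of HEK293T cells expressing luciferase-tagged ATAD5 at 37C; live-cell protease activity is read by fluorescence after 30 min of CellTiter-Fluor.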
Test [5] in a line: qHTS assay for small molecule disruptors of the mitochondrial membrane potential (AID 720635). Further: potency means the concentration at half of the fitted maximal effect. In outline: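 Mitochondrial membrane potential tracked with Mito-MPS dye, red aggregates (ex 540/em 590 nm) against green monomers (ex 490/em 535 nm). Compound treatment 1 hr at 37C, dye 30 min in HepG2.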
Test [6] is described as follows: qHTS assay to test for compound auto fluorescence at 590 nm (red) in HepG2 cells (AID 720674). In outline:
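1 hr compound incubation on HepG2 cells, 37 C, 5% CO2; plate read ex 540 nm / em 590 nm; intensities reported as Rose Bengal sodium equivalents.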

Test [7] is described as follows: qHTS assay to test for compound auto fluorescence at 535 nm (green) in HepG2 cells (AID 720675).
Test [8] in a line: qHTS assay to test for compound auto fluorescence at 460 nm (blue) in HEK293 cells (AID 720678). The method in brief: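 HEK293 cells (2,000 per well, medium with 10% dialyzed FBS) attached for 4-5 hr at 37C, then received compound and stood overnight at 37C, 5% CO2. Blue fluorescence was read at Ex/Em 405/460 nm and expressed relative to triamterene.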
A short description of test [9]: qHTS assay to test for compound auto fluorescence at 590 nm (red) in HEK293 cells (AID 720679). The method in brief:
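HEK293 cells (2,000/well, medium with 10% dialyzed FBS) attached for 4-5 hr at 37C, received 23 nL compound and were incubated overnight at 37C, 5% CO2. Red fluorescence was then read at 540/590nm Ex/Em, referenced to Rose Bengal sodium.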

Test [10] is described as follows: qHTS assay to test for compound auto fluorescence at 535 nm (green) in HEK293 cells (AID 720680).
A short description of test [11]: qHTS assay to test for compound auto fluorescence at 460 nm (blue) in HEK293 cell free culture (AID 720681). In outline: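 Blue fluorescence (Ex 405/Em 460 nm, triamterene-equivalent) was read immediately after pin transfer of compound or DMSO into medium (DMEM, 10% FBS) without cells.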
Test [12] can be described thus: qHTS assay to test for compound auto fluorescence at 535 nm (green) in HEK293 cell free culture (AID 720682). The method in brief: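 Steps: dispense DMEM/10% FBS into empty wells; pin in compound or DMSO; measure fluorescence at 485/535 nm. Values are fluorescein equivalents.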
The nature of test [13]: qHTS assay to test for compound auto fluorescence at 590 nm (red) in HEK293 cell free culture (AID 720683). In outline: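 Red-channel autofluorescence of compounds in culture medium (DMEM, 10% FBS), no cells, measured at 540/590 nm. Rose Bengal sodium is the reference fluorophore for equivalence.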
Test [14] can be described thus: qHTS assay to test for compound auto fluorescence at 590 nm (red) in HepG2 cell free culture (AID 720684). The method in brief: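 Cell-free; medium MEM + 10% FBS; compound or DMSO added by pintool; read Ex 540/Em 590 nm; Rose Bengal sodium as red reference fluorophore.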
Test [15] can be described thus: qHTS assay to test for compound auto fluorescence at 460 nm (blue) in HepG2 cell free culture (AID 720685). In outline:
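Cell-free plates of MEM plus 10% FBS received 23 nL compound or DMSO vehicle; blue-channel (405/460 nm) intensity scored against triamterene as reference fluorophore.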

Test [16] in a line: qHTS assay to test for compound auto fluorescence at 535 nm (green) in HepG2 cell free culture (AID 720686).
Test [17] in a line: qHTS assay to test for compound auto fluorescence at 460 nm (blue) in HepG2 cells (AID 720687). In outline: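 Blue-channel autofluorescence (Ex/Em 405/460 nm, triamterene-equivalent) was measured after 1 hr compound exposure at 37 C, 5% CO2. Cells were HepG2, plated overnight at 37 C in MEM plus 10% FBS.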
Test [18] is described as follows: qHTS assay for small molecule disruptors of the mitochondrial membrane potential - cell viability (AID 720634; calls by dose curve;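 further: human HepG2 liver cancer cells; nearly all actives have a fitted effect of over 20% in size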). In outline:
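In this qHTS format, HepG2 cells plated overnight were pinned with compound, incubated 1 hr, and assayed for ATP luminescence with CellTiter-Glo after m-MPI dye addition.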

Test [19] addresses Glucocorticoid receptor (Homo sapiens) (UniProt P04150). As to the kind of experiment: qHTS assay to identify small molecule agonists of the glucocorticoid receptor (GR) signaling pathway (AID 720691; active means well fitted activation curve with a large enough effect in the signal ratio in the repeat runs, not every such curve was filed as active; the % refers to the signal ratio). To be noted: GR-bla HeLa, beta-lactamase reporter ratio, 18 h; activation: at 62.4 µM (top of the series). The method in brief: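 Measures GR pathway activation through a GRE-beta-lactamase reporter stably integrated in HeLa cells, with 18 h compound treatment at 37 C and fluorescence detection using a FRET substrate.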

Test [20] shares this target. As to the kind of experiment: qHTS assay to identify small molecule antagonists of the glucocorticoid receptor (GR) signaling pathway (AID 720692; active means well fitted inhibition curve with a large enough effect in the signal ratio in the repeat runs, not every such curve was filed as active; the % refers to the signal ratio). The method in brief:
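Tox21 10K library screened in concentration-response for blockade of dexamethasone (5 nM final)-induced GRE-bla reporter activity in HeLa cells; 18 h treatment, fluorescence read.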
On the % scale 0 is the no-effect control and ±100 the full control effect.

Sequence of Glucocorticoid receptor (Homo sapiens) (P04150 whole entry, looked up): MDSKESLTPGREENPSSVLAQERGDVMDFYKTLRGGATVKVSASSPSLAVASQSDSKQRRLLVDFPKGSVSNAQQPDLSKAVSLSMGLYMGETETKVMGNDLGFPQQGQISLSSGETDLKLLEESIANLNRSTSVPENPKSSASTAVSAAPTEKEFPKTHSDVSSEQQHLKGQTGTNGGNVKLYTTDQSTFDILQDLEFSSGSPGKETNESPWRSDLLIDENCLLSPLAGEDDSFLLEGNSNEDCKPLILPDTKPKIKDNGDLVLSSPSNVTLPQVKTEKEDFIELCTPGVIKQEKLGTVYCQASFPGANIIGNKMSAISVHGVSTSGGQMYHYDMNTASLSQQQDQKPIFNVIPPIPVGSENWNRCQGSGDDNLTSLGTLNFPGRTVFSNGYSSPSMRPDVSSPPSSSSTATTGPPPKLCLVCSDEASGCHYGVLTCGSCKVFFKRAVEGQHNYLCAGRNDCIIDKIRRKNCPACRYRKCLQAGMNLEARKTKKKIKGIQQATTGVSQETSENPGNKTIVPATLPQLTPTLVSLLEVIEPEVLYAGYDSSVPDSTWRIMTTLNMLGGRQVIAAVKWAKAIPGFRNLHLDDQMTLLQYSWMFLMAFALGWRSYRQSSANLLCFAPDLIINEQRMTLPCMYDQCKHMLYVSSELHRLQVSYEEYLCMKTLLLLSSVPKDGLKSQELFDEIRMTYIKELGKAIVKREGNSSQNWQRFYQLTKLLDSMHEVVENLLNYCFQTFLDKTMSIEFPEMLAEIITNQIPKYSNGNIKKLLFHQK

Take `Oc1ccc(Cl)c(Cl)c1`: the Potency entry in test [1], in [2], in [3], in test [4], in test [7] and in [8] was “inactive” in each case. For the same molecule, the Potency entry in test [11], in [15], in [16] and in test [17] was “inactive” each time. Also, in test [5], the Potency is 6.75 µM (active). The outcome in test [6], in test [9], in [10], in [12], in [13] and in [14] was inactive.

With `Clc1ccc(C2(Cn3cncn3)OCCO2)c(Cl)c1`, the Potency entry in test [1], in test [2], in [3], in test [4], in test [18] and in [5] was “inactive” each time. The Potency entry in test [7], in [8], in test [11], in test [15], in [16] and in test [17] was “inactive” each time. Besides, the Potency result in test [19] and in test [20] was “inactive” each time. Further, the molecule was classed as inactive in test [6], in test [9], in test [10], in test [12], in test [13] and in test [14].

Regarding `COc1ccc2c3c1O[C@H]1[C@H](O)CC[C@H]4[C@@H](C2)N(C)CC[C@@]341`, the Potency entry in [1], in test [2], in [3], in test [4], in test [5] and in test [7] was “inactive” in each case. In addition, the Potency result in test [8], in test [11], in [15], in test [16], in test [17] and in test [19] was “inactive” in each case. The Potency entry in test [20] is “inactive”. The molecule was classed as inactive in [6], in test [9], in test [10], in test [13] and in test [14].

Regarding `CCOP(=S)(OCC)Oc1cc(C)nc(N(CC)CC)n1`, the Potency result in test [1], in [2], in [3], in [4], in [7] and in [8] was “inactive” throughout. Also, the Potency entry in test [11], in test [15], in test [16], in test [17] and in test [19] was “inactive” each time. Also, in test [5], the Potency was 48.6 µM (active). Also, the molecule was called inactive in [6], in test [9], in test [10], in test [12] and in [14].

Take `CCCCC(CC)COC(=O)OOC(C)(C)C` (stereo not given): the Potency entry in test [1], in test [2], in test [3], in test [4], in [18] and in [7] was “inactive” in each case. In addition, the Potency entry in test [8], in [11], in [15], in test [16] and in [17] was “inactive” in each case. The molecule was classed as inactive in [6], in test [9], in [10], in test [12], in test [13] and in test [14].

For the molecule `CCCCON=O`, the Potency result in [1], in test [2], in test [3], in test [4], in test [18] and in test [7] was “inactive” in each case. The Potency entry in [8], in test [11], in test [15], in test [16], in [17] and in test [20] was “inactive” in each case. Further, the call in [6], in test [9], in [10], in test [12] and in [14] was inactive.

As to `CC(C)c1c(CN(C)C(C)Cc2ccccc2)n(C)n(-c2ccccc2)c1=O` (stereo not given), the Potency entry in test [1], in [2], in test [3], in test [4], in [18] and in test [5] was “inactive” in each case. Besides, the Potency entry in [20] is “inactive”. The fluorescence, relative to Rose Bengal in test [6] is 0.213% [at 18.6 µM]. Further, the fluorescence, % of fluorescein control in test [7] was -0.0089% [at 18.6 µM]; in test [16], -0.009% [at 18.6 µM]. Further, in test [8], the fluorescence, % of triamterene was -0.225% [at 18.6 µM]. For the same molecule, the fluorescence, % of fluorescent control in test [9] was -0.993% [at 18.6 µM]; in [11] it was 0.024% [at 18.6 µM]; in test [13] it was 0.362% [at 18.6 µM]; in test [15], -0.0993% [at 18.6 µM]; in [17], 0.105% [at 18.6 µM]. Also, the fluorescence, % of fluorescein in test [10] was -0.0005% [at 18.6 µM]. For the same molecule, in [12], the activity change is -0.0364% [at 18.6 µM]. In addition, in test [14], the fluorescence, % of Rose Bengal is -0.353% [at 18.6 µM].
